Data as given in PubChem BioAssay.
The source made the active and inactive calls.

Key:
[1] = E. coli DRC41 culture turbidity changes, primary screen, E. coli filamentation inducer project, strain DRC41, OD650, 48 h (AID 1152);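 further: E. coli MC1000 strain DRC41 lacking acrAB efflux pump and sulA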; conditions: E. coli DRC41 (acrAB sulA), higher = more signal, called active from +8 up or from −8 down
[2] = small-molecule binders of probe aLefty1, primary screen, biochemical, small-molecule microarray, 635/667 nm fluorescence (AID 1153); conditions: higher = more signal;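 further: score merges spot fluorescence with signal-to-noise ratio from the scanned slide images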
[3] = PSAC antagonists in infected red cells, primary screen, cell-based, P. falciparum Indochina, OD700, 1 h (AID 1154); conditions: P. falciparum Indochina infected RBC osmotic lysis, higher = more signal, called active from +8 up or from −8 down
[4] = PSAC antagonists in infected red cells, primary screen, cell-based, P. falciparum Indochina, OD700, 2 h (AID 1155);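 further: lysis reports solute entry through the parasite surface anion channel PSAC; channel blockers reduce lysis of infected cells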; conditions: P. falciparum Indochina infected erythrocytes, osmotic lysis OD700; higher = more signal, called active from +8 up or from −8 down
[5] = osmotic lysis modulators in infected erythrocytes, primary screen, PSAC antagonist project, cell-based, P. falciparum Indochina, OD700, 3 h (AID 1156); conditions: higher = more signal, called active from +8 up or from −8 down
[6] = PSAC antagonists in infected red cells, primary screen, cell-based, P. falciparum Indochina, OD700, 18 h (AID 1157); conditions: P. falciparum Indochina infected erythrocytes, osmotic lysis OD700, 18 h; higher = more signal, called active from +8 up or from −8 down
[7] = modulators of S6 phosphorylation in cells, primary screen, cell-based, A549, cytoblot, luminescence, serum-stimulated (AID 1158); conditions: A549 phospho-S6 cytoblot, 5 h, higher = more signal;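 further: serum-stimulated A549 lung adenocarcinoma cells; signal is phosphorylated S6 detected by cytoblot immunostaining with HRP secondary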
[8] = target: NADPH oxidase 2 (Homo sapiens) (UniProt P04839); test: NOX2-dependent H2O2 signal modulators, primary screen, NOX inhibitor project, cell-based, HEK293-NOX2, PMA-stimulated, Amplex Red fluorescence (AID 1159); conditions: 45 min, higher = more signal, called active from +8 up or from −8 down; further: test concentration not given here
Chain of NADPH oxidase 2 (Homo sapiens) (P04839 whole entry, looked up): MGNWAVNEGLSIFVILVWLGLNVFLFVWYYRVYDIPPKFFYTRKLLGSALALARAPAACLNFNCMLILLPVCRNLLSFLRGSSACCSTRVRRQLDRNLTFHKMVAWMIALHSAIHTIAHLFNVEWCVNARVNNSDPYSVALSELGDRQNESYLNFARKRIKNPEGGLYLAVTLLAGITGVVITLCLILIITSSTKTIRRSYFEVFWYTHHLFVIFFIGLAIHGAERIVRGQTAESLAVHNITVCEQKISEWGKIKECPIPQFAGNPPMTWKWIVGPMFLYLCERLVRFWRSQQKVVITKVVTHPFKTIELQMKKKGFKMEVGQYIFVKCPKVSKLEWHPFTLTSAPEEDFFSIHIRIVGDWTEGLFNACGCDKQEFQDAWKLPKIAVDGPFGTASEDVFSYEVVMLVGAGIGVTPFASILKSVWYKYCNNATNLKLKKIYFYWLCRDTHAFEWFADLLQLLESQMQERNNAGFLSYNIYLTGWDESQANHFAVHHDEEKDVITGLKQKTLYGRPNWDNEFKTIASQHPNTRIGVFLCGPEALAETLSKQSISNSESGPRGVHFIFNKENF

[9] = target: NADPH oxidase 4 (Homo sapiens) (UniProt Q9NPH5); test: NOX4-dependent H2O2 signal modulators, primary screen, NOX inhibitor project, cell-based, HEK293-NOX4, tetracycline-induced, Amplex Red fluorescence (AID 1160); conditions: 45 min, higher = more signal, called active from +8 up or from −8 down
Chain of NADPH oxidase 4 (Homo sapiens) (Q9NPH5 whole entry, looked up): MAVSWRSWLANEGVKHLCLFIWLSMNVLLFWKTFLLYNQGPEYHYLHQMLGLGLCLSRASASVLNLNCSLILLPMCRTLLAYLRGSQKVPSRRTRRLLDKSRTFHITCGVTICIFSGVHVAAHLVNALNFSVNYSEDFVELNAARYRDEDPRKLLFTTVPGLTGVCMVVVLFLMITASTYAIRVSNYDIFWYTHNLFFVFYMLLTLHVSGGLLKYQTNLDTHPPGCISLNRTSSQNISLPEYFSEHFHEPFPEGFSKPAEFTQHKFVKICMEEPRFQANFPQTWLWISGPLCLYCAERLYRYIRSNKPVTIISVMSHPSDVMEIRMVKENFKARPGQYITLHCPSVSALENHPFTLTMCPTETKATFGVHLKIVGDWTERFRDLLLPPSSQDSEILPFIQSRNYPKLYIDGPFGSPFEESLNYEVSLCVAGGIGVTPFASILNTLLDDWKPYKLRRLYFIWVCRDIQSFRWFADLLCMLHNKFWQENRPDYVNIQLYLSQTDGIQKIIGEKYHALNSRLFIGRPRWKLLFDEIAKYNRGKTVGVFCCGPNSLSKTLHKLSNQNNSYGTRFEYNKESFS

[10] = target: NADPH oxidase 5 (Homo sapiens) (UniProt Q96PH1); test: NOX5-dependent H2O2 signal modulators, primary screen, NOX inhibitor project, cell-based, HEK293-NOX5, Amplex Red fluorescence (AID 1161); conditions: HEK293-NOX5, ionomycin, 45 min, higher = more signal
Chain of NADPH oxidase 5 (Homo sapiens) (Q96PH1 whole entry, looked up): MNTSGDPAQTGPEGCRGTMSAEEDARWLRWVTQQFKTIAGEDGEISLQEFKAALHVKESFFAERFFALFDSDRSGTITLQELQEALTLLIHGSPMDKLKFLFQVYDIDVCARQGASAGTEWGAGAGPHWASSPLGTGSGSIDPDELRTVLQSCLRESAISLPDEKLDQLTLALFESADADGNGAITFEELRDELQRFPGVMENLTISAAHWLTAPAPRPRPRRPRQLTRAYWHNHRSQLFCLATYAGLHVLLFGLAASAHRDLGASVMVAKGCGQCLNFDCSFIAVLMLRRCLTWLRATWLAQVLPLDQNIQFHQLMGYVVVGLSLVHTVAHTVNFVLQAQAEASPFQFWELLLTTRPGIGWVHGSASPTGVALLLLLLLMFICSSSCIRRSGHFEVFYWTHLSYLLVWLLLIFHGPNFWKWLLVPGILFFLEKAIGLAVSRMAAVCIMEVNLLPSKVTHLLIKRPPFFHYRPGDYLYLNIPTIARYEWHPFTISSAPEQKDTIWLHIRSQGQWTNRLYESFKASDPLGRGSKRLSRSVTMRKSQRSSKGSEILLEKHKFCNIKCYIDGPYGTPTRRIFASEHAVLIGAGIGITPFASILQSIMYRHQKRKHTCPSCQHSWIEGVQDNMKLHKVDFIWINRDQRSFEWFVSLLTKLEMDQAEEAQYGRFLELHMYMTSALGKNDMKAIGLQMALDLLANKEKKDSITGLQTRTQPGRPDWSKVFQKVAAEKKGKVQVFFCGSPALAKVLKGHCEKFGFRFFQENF

Structure (SMILES)	z-score [1]	composite z-score [2]	z-score [3]	z-score [4]	z-score [5]	z-score [6]	z-score [7]	z-score [8]	z-score [9]	z-score [10]
COc1ccc([Si](C)(C)[C@H]2[C@H](CC(=O)N3CCC[C@H]3CO)O[C@@]3(C(=O)N(Cc4cccc(N5C(=O)COc6ccccc65)c4)c4ccccc43)[C@@H]2C)cc1	1.62 (inactive)	0.169	6.56 (inactive)	0.0867 (inactive)	-0.749 (inactive)	-0.701 (inactive)	1.03	1.1 (inactive)	1.21 (inactive)	2.99
CCc1cc2c(nc1CC)CCN(CCC(C)=NOC(C)CN1CCCc3nc(C)c(C)cc31)C2 (stereo not given)	-1.97 (inactive)	0.876	2.25 (inactive)	-0.0243 (inactive)	0.0813 (inactive)	0.146 (inactive)	-1.08	-1.41 (inactive)	-0.293 (inactive)	-1.86
CC(C)CON=C1C[C@@H](O)[C@@H](O)[C@@H]2[C@@H]3C(=O)N(C[C@@H]4CCCO4)C(=O)[C@@H]3CC[C@H]12	0.165 (inactive)	-0.0559	0.0811 (inactive)	0.449 (inactive)	-0.425 (inactive)	-0.0131 (inactive)	-0.383	0.202 (inactive)	0.313 (inactive)	-0.61
COCC1=C2[C@@H](CCc3ccccc3)OB(O)C[C@@H]2n2c(=O)n(-c3ccccc3)c(=O)n2C1	-0.144 (inactive)	-0.0816	1.88 (inactive)	-0.256 (inactive)	-0.698 (inactive)	-0.235 (inactive)	0.214	-0.421 (inactive)	-2.2 (inactive)	-1.48
CC(C)N1CC=CC23O[C@@H]4C=CCCOC(=O)C4[C@H]2C(=O)N(CCCCCCO)[C@@H]3C1=O (stereo not given in full)	0.383 (inactive)	-0.007	0.156 (inactive)	0.405 (inactive)	0.799 (inactive)	0.647 (inactive)	0.342	0.584 (inactive)	-0.185 (inactive)	1.52
O=C1O[C@@H](c2ccccc2)[C@@H](c2ccccc2)N2[C@@H](c3ccc(OCCO)cc3)[C@]3(C(=O)Nc4ccc(C#CCCO)cc43)[C@@H](C(=O)N3CCCCCCC3)[C@H]12	0.974 (inactive)	2.79	4.33 (inactive)	1.27 (inactive)	0.526 (inactive)	0.737 (inactive)	-0.178	1.6 (inactive)	0.824 (inactive)	1.08
Cc1cc2c(c(=O)o1)[C@H](O)[C@H]1O[C@H]1C2=O	-0.743 (inactive)	-0.237	-0.228 (inactive)	0.496 (inactive)	0.716 (inactive)	0.0033 (inactive)	-0.573	1.67 (inactive)	-1.04 (inactive)	-1.39
CO[C@@H]1COC(=O)[C@@H]2CCCN2C(=O)[C@@H](C)COC(=O)[C@H](COCc2ccccc2)NC(=O)CC=C[C@H]1C	-2.21 (inactive)	-0.111	0.553 (inactive)	0.367 (inactive)	1.29 (inactive)	0.441 (inactive)	-0.493	-0.363 (inactive)	-0.643 (inactive)	-0.159
CC(C)[C@H](NC(=O)OC(C)(C)C)[C@@H](O)CC(=O)OC(C)(C)C	-0.703 (inactive)	-0.0197	0.775 (inactive)	0.269 (inactive)	0.835 (inactive)	0.128 (inactive)	0.242	1.33 (inactive)	-1.02 (inactive)	1.04
Cc1ccc(S[C@]2(C(=O)NCC(F)(F)F)CC(=O)N(Cc3ccccc3Cl)[C@@H]2c2ccc(CO)cc2I)cc1	0.973 (inactive)	0.051	5.02 (inactive)	0.898 (inactive)	0.276 (inactive)	0.524 (inactive)	-0.35	0.861 (inactive)	-1.67 (inactive)	0.799
O=C1O[C@@H](c2ccccc2)[C@@H](c2ccccc2)N2[C@@H](c3ccc(O)cc3)[C@]3(C(=O)Nc4ccccc43)[C@@H](C(=O)O)[C@H]12	0.772 (inactive)	-0.0536	1.41 (inactive)	-0.968 (inactive)	1.11 (inactive)	-1.77 (inactive)	1.87	-0.215 (inactive)	-0.652 (inactive)	0.0434
CCCNC(=O)OC[C@H]1O[C@H](CCON=C[C@@H](OC)[C@H](C)C=CCC(=O)OC)C=C[C@@H]1Oc1ccc(OC)cc1	-0.042 (inactive)	0.0889	4.4 (inactive)	0.143 (inactive)	-0.0652 (inactive)	0.368 (inactive)	0.0604	-1.56 (inactive)	0.00725 (inactive)	-2.76
